# In PubChem BioAssay (Tox21):
# Results filed as inconclusive are left out. Entries that show only a call come without a potency. The source made the active and inactive calls. The call rests on the fitted dose curve; in most records, active means well fitted cell-killing curve with a large enough effect in the repeat runs; inconclusive means weak or mixed curves, or effect the other way; inactive means flat fitted curve, though single readings scatter.
# Experiment: qHTS RealTime-Glo MT Cell Viability Assay in HepG2 cells - 40 hour (AID 1224870); further: nearly all actives have a fitted effect of over 50% in size
# Settings: RealTime-Glo luminescence; series mostly up to 76.8 µM
# Description: National Center for Advancing Translational Sciences [NCATS]
# NIH Chemical Genomics Center [NCGC]
# U.S. Environmental Protection Agency [EPA]
# National Institutes of Environmental Health Sciences [NIEHS]
# National Toxicology Program [NTP]
# U.S. Food and Drug Administration [FDA]
# Measure of cell viability is critical in the cell-base assay. Analysis of cell viability is necessary for the characterization of cell responses to cytotoxic drugs and environmental stress. A RealTime-Glo MT Cell Viability Assay to monitor cell viability in real time of continues cell culture during 40 hours of compound treatment was used to screen Tox21 10K library compounds in HepG2 cells. The RealTime-Glo MT Cell Viability Assay is a nonlytic, homogeneous, bioluminescent method to measure cell viability in real time using a simple, plate-based method. The assay involves adding NanoLuc luciferase and a cell-permeant prosubstrate to cells in culture. Viable cells reduce the proprietary prosubstrate to generate a substrate for NanoLuc luciferase. This substrate diffuses from cells into the surrounding culture medium, where it is rapidly used by the NanoLuc Enzyme to produce a luminescent signal. The signal correlates with the number of viable cells, making the assay well suited for cytotoxicity studies.
# Tox21 Assay Protocol Summary:
# The mixture of HepG2 cell suspension and reagents were dispensed at 600cells/6 ul/well in 1536-well tissue culture treated black solid bottom plates using a Multidrop dispenser. After the assay plates were incubated at a 37 C/5% CO2 incubator for 5 hours, 23 nL of compounds dissolved in DMSO, positive and negative controls was transferred to the assay plate by a pintool work station. The plates were incubated at 37 C for 40 hours. The luminescence intensity were measured at 0h, 8h, 16h, 24h, 32h and 40h time points using ViewLux plate reader during compound treatment.
# Potency means the concentration at half of the fitted maximal effect.
row,Compound,Potency
1,O=C(O)C(c1ccc(Cl)cc1)c1ccc(Cl)cc1,inactive
2,O=C(O)[C@@H]1[C@H]2C[C@H]3c4[nH]c5ccccc5c4CCN3C[C@@H]2CC[C@@H]1O,inactive
3,C=C(C)C(=O)OCCOc1ccccc1,inactive
4,CN1CCC[C@@H]1c1cccnc1,inactive
5,CC[C@H](C)[C@@H](C(=O)O)n1sc2ccccc2c1=O,30.9 µM (active)
6,CC(C)(C)C1CCCCC1O (stereo not given),inactive
7,CCC(=O)OC(C)(C)C1CC=C(C)CC1 (stereo not given),inactive
8,CCCC(=O)OCC,inactive
9,O=C(O)/C=C/c1cnc[nH]1,inactive
10,CCCCC(CC)COCCCN (stereo not given),inactive
11,CC(C)CCCCCCOC(=O)c1ccc(C(=O)OCCCCCCC(C)C)c(C(=O)OCCCCCCC(C)C)c1,inactive
12,CCCCOC(=O)/C=C\C(=O)OCCCC,inactive
13,CC(=O)Nc1ccc(/C=N/NC(N)=S)cc1,inactive
14,C#CCOC(=O)[C@@H](C)Oc1ccc(Oc2ncc(Cl)cc2F)cc1,inactive
15,CCCC(C)C,inactive
16,Cc1c(Cn2ccnc2)c2ccccc2n1CCC(=O)O,inactive
17,N#CCc1cccc(C(F)(F)F)c1,inactive
18,CCOC(=O)CC(=O)c1cc(F)c(Cl)nc1Cl,inactive
19,Cn1c(=O)c2c(ncn2CC(O)CO)n(C)c1=O (stereo not given),inactive
20,N[C@H]1C(O)O[C@H](CO)[C@H](O)[C@@H]1O (stereo not given in full),inactive

row,Compound,Potency
1,CCCCCCCCCCCCCCC1CO1 (stereo not given),inactive
2,Cc1occc1S,inactive
3,O=C(c1ccccc1)c1ccc2n1CCC2C(=O)O (stereo not given),inactive
4,Nc1nc(CC(=O)O)cs1,inactive
5,CCOC(=O)C1=NN(c2ccccc2)C(=O)C1,inactive
6,Oc1ccc(O)c2c(O)cccc12,inactive
7,CC(C)NCC(O)c1cc(O)cc(O)c1 (stereo not given),inactive
8,CC(C)(C)c1ccc(OCC2CO2)cc1 (stereo not given),inactive
9,CC(C(=O)O)c1ccc(-c2ccccc2)c(F)c1 (stereo not given),inactive
10,CCOC(=S)SSC(=S)OCC,inactive
11,C=CC(C)(CCC=C(C)C)OC(=O)c1ccccc1 (stereo not given),inactive
12,CCCC[C@H]1CN(CC2CCOCC2)C(=O)OC12CCN(C1(C)CCN(C(=O)c3c(C)ncnc3C)CC1)CC2,inactive
13,CCOc1cc(OCC)c(C(=O)CCC(=O)O)cc1OCC,inactive
14,O=C(O)Cn1c(C(=O)Nc2nc(-c3ccccc3Cl)cs2)cc2ccccc21,inactive
15,Oc1ccc(C(O)CNCCCCCCNCC(O)c2ccc(O)c(O)c2)cc1O (stereo not given),inactive
16,Nc1nc(N)c2nc(CNc3ccc(C(=O)N[C@@H](CCC(=O)O)C(=O)O)cc3)cnc2n1,inactive
17,CC(=O)SCc1ccco1,inactive
18,CC(O)C1CCCCC1 (stereo not given),inactive
19,c1ccc(CNCc2ccccc2)cc1,inactive
20,CNCC[C@@H](Oc1ccccc1C)c1ccccc1,inactive
